Screening results from PubChem.
Shown are actives, neighbours in structure and some others; about 2.4% of the full set was active somewhere.
POLI inh = qHTS for Inhibitors of Polymerase Iota. DNA polymerase iota (Homo sapiens), Q9UNA4. Pol iota fluorescent replication assay, 10 min. Potency, µM (series often up to 115 µM), inactives show top-dose activity, negative = inhibition, actives largely listed as inhibitors. 390,000 compounds, 1% hits. AID 588590, 2011; also: potency is read from the fitted curve at half-maximal effect
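Fluorescent replication assay read twice, at 0 min and 10 min after adding 50 nM (final) substrate. Enzyme (10 nM) and compounds were first incubated 15 min at room temperature; enzyme-free buffer wells were negative controls.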
Pol beta inh-1 = qHTS Assay for Inhibitors of DNA Polymerase Beta. P06746. AID 485314, 2010. Potency, µM (doses to about 114 µM), for the others: at the highest dose activity change, negative = inhibition, most hits filed as inhibitors. 340,000 compounds, 1.3% hits. Pol beta primer extension/strand displacement, fluorescence kinetic; also: potency is read from the fitted curve at half-maximal effect; % is scaled to controls: 0 for no effect and ±100 for the full control effect
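Homogeneous kinetic assay of primer extension and strand displacement by 10 nM Pol beta, preincubated 15 min at room temperature with compound before 50 nM substrate (final) was added. Read at 0 and 10 min; four-parameter Hill fit.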
PGK inhibitor = qHTS Assay to Find Inhibitors of Phosphoglycerate Kinase; AID 602233, 2012; Potency, µM (highest dose often 57.5 µM), for inactives: top-dose activity change, negative = inhibition, usual class: inhibitors; 380,000 compounds, 0.043% hits; Phosphoglycerate kinase, glycosomal (Trypanosoma brucei brucei), P07378; PGK/GAPDH coupled, Kinase-Glo luminescence, 60 min; also: potency is read from the fitted curve at half-maximal effect; % is scaled to controls: 0 for no effect and ±100 for the full control effect; nearly all actives have a fitted effect of over 60% in size
Target sequence (P07378 whole entry, looked up): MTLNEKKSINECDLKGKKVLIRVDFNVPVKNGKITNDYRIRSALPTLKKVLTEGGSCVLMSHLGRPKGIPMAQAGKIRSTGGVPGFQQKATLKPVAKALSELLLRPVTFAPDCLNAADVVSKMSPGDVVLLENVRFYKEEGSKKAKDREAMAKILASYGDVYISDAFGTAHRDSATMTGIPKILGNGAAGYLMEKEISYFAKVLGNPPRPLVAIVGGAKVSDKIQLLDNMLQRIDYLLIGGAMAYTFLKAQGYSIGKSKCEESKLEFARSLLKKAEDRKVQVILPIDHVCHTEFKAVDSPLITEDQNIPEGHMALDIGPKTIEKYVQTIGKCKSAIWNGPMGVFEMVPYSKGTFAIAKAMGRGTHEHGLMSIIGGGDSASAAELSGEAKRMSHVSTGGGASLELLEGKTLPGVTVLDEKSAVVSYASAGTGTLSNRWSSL
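Luminescent ATP detection (Kinase-Glo Plus) follows a 60-minute room-temperature incubation, with wells lacking PGK as controls. Buffer: 100 mM TEA (pH 7.6), 5 mM MgCl2, 0.01% Tween-20. Coupling enzyme GAPDH (100 nM final) supplies unstable 1,3-BPG in-well.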
FEN1 inh-1 = qHTS Assay for the Inhibitors of Human Flap endonuclease 1 (FEN1); P39748; Recombinant FEN1 flap cleavage, fluorescence, 15 min; Potency, µM (titrated, usually from 114 µM), for the others: at the top dose activity change, negative = inhibition, usual class: inhibitors; 390,000 compounds, 0.35% hits; also: potency is read from the fitted curve at half-maximal effect; % is scaled to controls: 0 for no effect and ±100 for the full control effect; nearly all actives have a fitted effect of over 65% in size
Target sequence (P39748 whole entry, looked up): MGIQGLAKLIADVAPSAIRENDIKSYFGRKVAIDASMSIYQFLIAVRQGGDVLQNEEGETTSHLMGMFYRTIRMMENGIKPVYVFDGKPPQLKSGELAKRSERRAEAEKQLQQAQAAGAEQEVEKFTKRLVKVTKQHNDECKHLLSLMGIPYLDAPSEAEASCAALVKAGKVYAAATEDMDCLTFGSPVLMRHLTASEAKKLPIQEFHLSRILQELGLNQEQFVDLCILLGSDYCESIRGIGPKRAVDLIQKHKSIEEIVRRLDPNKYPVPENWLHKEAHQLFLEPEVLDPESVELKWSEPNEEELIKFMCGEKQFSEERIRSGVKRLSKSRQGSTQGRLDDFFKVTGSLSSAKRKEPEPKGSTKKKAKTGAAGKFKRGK
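Recombinant FEN1 (10 nM) was preincubated with pin-transferred compounds for 15 min at room temperature, then flap DNA substrate (50 nM final) was added. Plates were read at 0 and 15 min, and normalized concentration–response data were fitted to a four-parameter Hill equation.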
Pol eta inh-1 = qHTS for Inhibitors of Polymerase Eta; DNA polymerase eta (Homo sapiens), Q9Y253; recombinant Pol eta, fluorescent DNA replication assay; Potency, µM (series often up to 114 µM), for inactives: top-dose activity change, negative = inhibition, actives largely listed as inhibitors; 390,000 compounds, 1.2% hits; also: potency is read from the fitted curve at half-maximal effect; % is scaled to controls: 0 for no effect and ±100 for the full control effect
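Fluorescent replication assay: 50 nM final substrate added after a 15 min room-temperature compound preincubation with 10 nM enzyme. Signal taken at 0 min and again at 10 min.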
Pol kappa inh-1 = qHTS for Inhibitors of Polymerase Kappa. purified Pol kappa, fluorescent DNA synthesis assay, 10 min. Potency, µM (top dose mostly 107 µM), for the others: at the highest dose activity, negative = inhibition, actives largely listed as inhibitors. 400,000 compounds, 0.53% hits. AID 588579, 2011; also: potency is read from the fitted curve at half-maximal effect; % is scaled to controls: 0 for no effect and ±100 for the full control effect
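Kinetic fluorescence screen: compound preincubated 15 min RT with 10 nM enzyme; 50 nM substrate (final) initiates; reads at 0/10 min.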
Pol beta inh-2 = Inhibitors of DNA Polymerase Beta: Hit validation | shares compounds with Pol beta inh-1 | Pol beta primer extension/strand displacement, fluorescence kinetic | Potency, µM, usual class: inhibitors | 250 compounds, 87% hits; calls by dose curve; also: potency is read from the fitted curve at half-maximal effect
Klenow counter = Inhibitors of DNA Polymerase Beta: Hit Validation in Klenow Fragment Assay. shares compounds with Pol beta inh-1. Klenow exo- polymerase counter-screen, fluorescent DNA substrate. activity change, negative = inhibition, % at 57.1 µM. 250 tested, under 10 active. AID 540300, 2011
HIV RT counter = Inhibitors of DNA Polymerase Beta: Hit Validation in HIV-RT Assay; shares compounds with Pol beta inh-1; HIV-1 RT polymerase activity, counter-screen; activity % (negative = inhibition, positive = activation), % at 57.1 µM; 250 tested, under 10 active; AID 540301, 2011
POLB valid = Inhibitors of DNA Polymerase Beta: Hit Validation in Radiolabeled Extension Assay. shares compounds with Pol beta inh-1. radiolabeled primer extension gel assay, phosphorimager. inhibition, % at 10 µM. 110 compounds, 91% hits. AID 540325, 2011;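 active = inhibition at 10 µM of 30% or more; inconclusive = no clear call, values can overlap the other calls; inactive = inhibition at 10 µM under 30%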
TbPGK inh = qHTS for inhibitors of Phosphogylcerate Kinase: Hit Validation Screen; AID 686980, 2013; TbPGK coupled GAPDH assay, Kinase-Glo luminescence; shares compounds with Pol kappa inh-1; 500 compounds, 79% hits; Potency, µM (top dose mostly 57.5 µM), for inactives: at the top dose activity change, negative = inhibition, actives largely listed as inhibitors; also: potency is read from the fitted curve at half-maximal effect; % is scaled to controls: 0 for no effect and ±100 for the full control effect; nearly all actives have a fitted effect of over 65% in size
POLI cherry-pick = qHTS for Inhibitors of Polymerase Iota: Confirmatory Assay for Cherry-picked Compounds | AID 720496, 2013 | Potency, µM, most hits filed as inhibitors | 1,500 compounds, 77% hits | shares compounds with Pol kappa inh-1 | Pol iota primer extension, TAMRA/BHQ fluorescence; also: potency is read from the fitted curve at half-maximal effect
Pol kappa inh-2 = qHTS for Inhibitors of Polymerase Kappa: Confirmatory Assay for Cherry-picked Compounds | 920 compounds, 76% hits | shares compounds with Pol eta inh-1 | Potency, µM, hits mostly inhibitors | purified Pol-kappa, fluorescent strand-displacement substrate; also: potency is read from the fitted curve at half-maximal effect
Pol eta inh-2 = qHTS for Inhibitors of Polymerase Eta: Confirmatory Assay for Cherry-picked Compounds | Potency, µM, hits mostly inhibitors | Pol eta primer extension, TAMRA/BHQ fluorescence, 10 min | 2,600 compounds, 64% hits | AID 720502, 2013 | shares compounds with Pol eta inh-1; also: potency is read from the fitted curve at half-maximal effect
FEN1 inh-2 = qHTS Assay for the Inhibitors of FEN1: Confirmatory Assay for Cherry-picked Compounds; shares compounds with FEN1 inh-1; Potency, µM, actives largely listed as inhibitors; FEN1 flap cleavage, TAMRA/BHQ2 fluorogenic DNA substrate; 880 compounds, 79% hits; also: potency is read from the fitted curve at half-maximal effect; nearly all actives have a fitted effect of over 60% in size
An asterisk follows results filed as active; i = inactive; u = inconclusive; x = not tested or not shown; [ ] = another dose, or the depositor's remark. Unless noted, calls follow the shape of the dose curve; as a rule, active = well fitted curve in the direction sought with a large enough effect; inconclusive = small, poorly fitted or top-dose-only effect, or another doubt; inactive = no such curve, though single readings can be large; an effect the other way counts as inactive or inconclusive.

SMILES	POLI inh	Pol beta inh-1	PGK inhibitor	FEN1 inh-1	Pol eta inh-1	Pol kappa inh-1	Pol beta inh-2	Klenow counter	HIV RT counter	POLI cherry-pick	Pol eta inh-2	others
CN(C)CCCNc1ncnc2sc(-c3ccccc3)cc12	u	u	i	u	-18%	-1%	x	x	x	x	x	FEN1 inh-2=u
COc1ccc2noc3c2c1C(=O)c1ccccc1-3	u	x	-19%	u	u	u	x	x	x	u	x	FEN1 inh-2=u
COc1ccc(COCC(O)CN2CCC(CN3C(=O)c4cccc5cccc(c45)C3=O)CC2)cc1OC (stereo unspecified)	9%	3%	0%	u	-26%	5%	x	x	x	x	x	FEN1 inh-2=u
COCC(=O)NCCc1ccc(S(N)(=O)=O)cc1	-8%	-5%	x	-5%	-8%	-6%	x	x	x	x	x
O=c1c2ccccc2nc2ccc(NCc3ccco3)nn12	u	u	-10%	-21%	u	-37%	x	x	x	x	u
Cc1cc(C)n(-c2nc(Nc3ccccc3)nc(-n3nc(C)cc3C)n2)n1	-1%	10µM*	x	-5%	u	-3%	u	-37	23	x	u
CCOc1ccc(-n2c(SCC(=O)N3CCc4ccccc43)nnc2-c2c[nH]c3ccccc23)cc1	u	1µM*	9%	2%	5.6µM*	0%	1.4*	-10	26	30*	76*
C=C(C)C(=O)Nc1cccc(C2=NOC3(C2)C[C@H](C(N)=O)N(C(=O)c2ccccc2)C3)c1 (stereo partly specified)	50µM*	18µM*	11µM*	-17%	13µM*	u	28*	-32	-1	x	27*	POLB valid=86*;TbPGK inh=u
COC(=O)CCCC1=CC2=CC(=O)C(C)(OC(=O)c3cccs3)C(=O)C2=CN1Cc1ccccc1 (stereo unspecified)	u	u	-4%	11%	-14%	-6%	x	x	x	x	x
Cc1cc(/C=C2\C(=N)N3N=C(c4ccco4)SC3=NC2=O)c(C)n1Cc1ccccc1	20µM*	10µM*	-4%	u	22µM*	50µM*	14*	-11	-13	x	43*	Pol kappa inh-2=17*;FEN1 inh-2=u
COc1cc(C=NNc2ccc(S(=O)(=O)Nc3ccccc3C(=O)O)cc2[N+](=O)[O-])ccc1O	u	x	-12%	45µM*	50µM*	-27%	x	x	x	75*	19*	FEN1 inh-2=60*
O=S(=O)(c1ccc(F)cc1)N1CCN(c2nc(-c3cccc(Br)c3)nc3ccccc23)CC1	-5%	x	x	11%	x	2%	x	x	x	x	x
COc1ccc(-c2oc3ncnc(NCCCN(C)C)c3c2-c2ccc(OC)cc2)cc1	0%	u	-9%	u	-13%	-5%[60.1 µM]	x	x	x	x	x	FEN1 inh-2=u
O=S(=O)(c1ccc2ncsc2c1)N1CCN(c2nc(-c3cccs3)nc3ccccc23)CC1	-7%	x	x	-11%	x	-20%	x	x	x	x	x
N#Cc1c(-c2ccccc2)nc(SCC(=O)Nc2nnc(C(F)(F)F)s2)[nH]c1=O	-9%	11%	-3%	-6%	-9%	-12%	x	x	x	x	x
O=C(Nc1cccc(S(=O)(=O)NC2=NCCC2)c1)c1cc(-c2ccco2)nc2ccccc12	8.9µM*	3.5µM*	u	u	10µM*	32µM*	4.5*	-39	6	34*	24*	FEN1 inh-2=76*
CC(C)c1ccc(C(=O)CC2(O)C(=O)N(CCc3ccccc3)c3ccc(Cl)cc32)cc1 (stereo unspecified)	-9%	-30%	-9%	-27%	u	-21%	x	x	x	x	x
Cc1ccc(N2C(=O)CS(=O)(=O)C23C(=O)N(Cc2ccccc2F)c2ccccc23)cc1Cl (stereo unspecified)	0%	16%	-3%	-20%	-9%	0%	x	x	x	x	x
COc1ccc(-c2cc(=O)oc3c(O)c(O)ccc23)cc1	u	10µM*	u	-13%	7.9µM*	u	6.3*	-9	17	67*	u	TbPGK inh=9.2µM*
Cc1cc(C)cc(OCC(O)CN2CCC(CN3C(=O)c4cccc5cccc(c45)C3=O)CC2)c1 (stereo unspecified)	17%	3%	-9%	u	u	-12%	x	x	x	x	x	FEN1 inh-2=u
Cc1ccc(NC(=O)CN2C(=O)S/C(=C/c3ccc(O)c([N+](=O)[O-])c3)C2=O)cc1C	20µM*	89µM*	u	u	45µM*	50µM*	x	x	x	34*	u	Pol kappa inh-2=60*
COC(=O)c1ccccc1NC(=O)c1noc2c1CCC2	20µM*	10µM*	u	u	20µM*	u	32*	-33	7	38*	30*	POLB valid=73*
CC1=CC2=NC(=O)/C(=C\c3cccn3CCOc3ccccc3C)C(=N)N2O1	u	-3%	i	-1%	-11%	-5%[60.1 µM]	x	x	x	x	x
